# Measurements taken from PubChem BioAssay (Tox21).
# Several values for one entry are separate records, joined by “and”; a condition that tells them apart may be missing. Equal entries are not always repeated. Results filed as inconclusive are left out. A call without a number means that no potency is given here. More than one record can exist for a structure, and the calls need not agree. Activity calls are given as the source filed them. The call rests on the fitted dose curve; in most records, active means well fitted curve in the direction sought with a large enough effect in the repeat runs; inconclusive means weak or mixed curves; inactive means no such curve, though single readings can be large; an effect the other way counts as inactive or inconclusive.
# Key:
# [1] = qHTS RealTime-Glo MT Cell Viability Assay in HepG2 cells - 40 hour (AID 1224870); further: nearly all actives have a fitted effect of over 50% in size
# Summary of the method: (§1)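 Real-time viability: cells seeded at 600 per well together with NanoLuc and cell-permeant prosubstrate, compounds added after 5 h incubation. Luminescence tracked at 0, 8, 16, 24, 32 and 40 h of exposure.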
# [2] = A CellTox Green Cytotoxicity Assay to monitor cytotoxicity in HEK293 cells - 40 hour (AID 1224871); further: nearly all actives have a fitted effect of over 45% in size; further: potency means the concentration at half of the fitted maximal effect
# Summary of the method: (§2)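 Tox21 screen in HEK293: membrane-impermeant cyanine dye fluoresces on binding dead-cell DNA; compound pinned 5 h post-seeding, plates held at 37 C, signal read repeatedly through 40 h.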
# [3] = qHTS RealTime-Glo MT Cell Viability Assay in HEK293 cells - 16 hour (AID 1224872); further: nearly all actives have a fitted effect of over 50% in size; further: potency means the concentration at half of the fitted maximal effect
# Summary of the method: (§3)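 Cells + reagent dispensed (600 cells/well, HEK293) → 5 h at 37 C/5% CO2 → 23 nL compound in DMSO pinned → 40 h at 37 C → luminescence read at 0, 8, 16, 24, 32, 40 h.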
# [4] = qHTS RealTime-Glo MT Cell Viability Assay in HepG2 cells - 8 hour (AID 1224873); further: nearly all actives have a fitted effect of over 55% in size; further: potency means the concentration at half of the fitted maximal effect
# Summary of the method: as §1
# [5] = A CellTox Green Cytotoxicity Assay to monitor cytotoxicity in HEK293 cells - 24 hour (AID 1224875); further: nearly all actives have a fitted effect of over 45% in size; further: potency means the concentration at half of the fitted maximal effect
# Summary of the method: as §2
# [6] = qHTS RealTime-Glo MT Cell Viability Assay in HepG2 cells - 32 hour (AID 1224877); further: nearly all actives have a fitted effect of over 55% in size; further: potency means the concentration at half of the fitted maximal effect
# Summary of the method: (§4)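 Real-time, nonlytic viability: 600 HepG2 cells/well mixed with NanoLuc enzyme plus prosubstrate; 5 h settle, compound (DMSO) added by pintool; luminescence monitored over 40 h at 37 C.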
# [7] = A CellTox Green Cytotoxicity Assay to monitor cytotoxicity in HepG2 cells - 24 hour (AID 1224878); further: nearly all actives have a fitted effect of over 45% in size; further: potency means the concentration at half of the fitted maximal effect
# Summary of the method: (§5)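 Measurements at 0, 8, 16, 24, 32 and 40 h of treatment captured CellTox Green fluorescence in HepG2 cells that had been co-plated with reagent and preincubated 5 h at 37 C/5% CO2.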
# [8] = A CellTox Green Cytotoxicity Assay to monitor cytotoxicity in HepG2 cells - 40 hour (AID 1224879); further: nearly all actives have a fitted effect of over 40% in size; further: potency means the concentration at half of the fitted maximal effect
# Summary of the method: as §5
# [9] = qHTS RealTime-Glo MT Cell Viability Assay in HEK293 cells - 0 hour (AID 1224880); further: top concentration of the series differs between compounds; nearly all actives have a fitted effect of over 45% in size
# Summary of the method: (§6)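 HEK293 + NanoLuc + prosubstrate, 600 cells/well; 5 h, 37 C/5% CO2; compound 23 nL in DMSO by pintool; 37 C; luminescence read at 0, 8, 16, 24, 32 and 40 h time points.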
# [10] = A CellTox Green Cytotoxicity Assay to monitor cytotoxicity in HEK293 cells - 32 hour (AID 1224881); further: nearly all actives have a fitted effect of over 40% in size; further: potency means the concentration at half of the fitted maximal effect
# Summary of the method: as §2
# [11] = A CellTox Green Cytotoxicity Assay to monitor cytotoxicity in HepG2 cells - 0 hour (AID 1224882); further: nearly all actives have a fitted effect of over 35% in size; further: potency means the concentration at half of the fitted maximal effect
# Summary of the method: as §5
# [12] = A CellTox Green Cytotoxicity Assay to monitor cytotoxicity in HEK293 cells - 8 hour (AID 1224884); further: nearly all actives have a fitted effect of over 35% in size; further: potency means the concentration at half of the fitted maximal effect
# Summary of the method: as §2
# [13] = qHTS RealTime-Glo MT Cell Viability Assay in HepG2 cells - 16 hour (AID 1224885); further: nearly all actives have a fitted effect of over 50% in size; further: potency means the concentration at half of the fitted maximal effect
# Summary of the method: as §4
# [14] = qHTS RealTime-Glo MT Cell Viability Assay in HEK293 cells - 24 hour (AID 1224886); further: nearly all actives have a fitted effect of over 50% in size; further: potency means the concentration at half of the fitted maximal effect
# Summary of the method: as §3
# [15] = qHTS RealTime-Glo MT Cell Viability Assay in HEK293 cells - 8 hour (AID 1224887); further: nearly all actives have a fitted effect of over 50% in size; further: potency means the concentration at half of the fitted maximal effect
# Summary of the method: as §6
# [16] = A CellTox Green Cytotoxicity Assay to monitor cytotoxicity in HEK293 cells - 16 hour (AID 1224888); further: nearly all actives have a fitted effect of over 35% in size; further: potency means the concentration at half of the fitted maximal effect
# Summary of the method: as §2
# [17] = A CellTox Green Cytotoxicity Assay to monitor cytotoxicity in HepG2 cells - 16 hour (AID 1224876); further: nearly all actives have a fitted effect of over 45% in size; further: potency means the concentration at half of the fitted maximal effect
# Summary of the method: as §5
# [18] = A CellTox Green Cytotoxicity Assay to monitor cytotoxicity in HepG2 cells - 32 hour (AID 1224883); further: nearly all actives have a fitted effect of over 50% in size; further: potency means the concentration at half of the fitted maximal effect
# Summary of the method: as §5
# [19] = qHTS RealTime-Glo MT Cell Viability Assay in HepG2 cells - 0 hour (AID 1224889); further: nearly all actives have a fitted effect of over 50% in size
# Summary of the method: as §4
# [20] = qHTS RealTime-Glo MT Cell Viability Assay in HEK293 cells - 40 hour (AID 1224874); details: RealTime-Glo luminescence; max response: stronger effect = lower value; further: nearly all actives have a fitted effect of over 50% in size; further: potency means the concentration at half of the fitted maximal effect
# Summary of the method: as §6
smiles,measurement,setting,value
Cc1ncc[nH]1,Potency,[1],inactive
same,Potency,[2],inactive
same,Potency,[3],inactive
same,Potency,[4],inactive
same,Potency,[5],inactive
same,Potency,[6],inactive
same,Potency,[7],inactive
same,Potency,[8],inactive
same,Potency,[9],inactive
same,Potency,[10],inactive
same,Potency,[11],inactive
same,Potency,[12],inactive
same,Potency,[13],inactive
same,Potency,[14],inactive
same,Potency,[15],inactive
same,Potency,[16],inactive
CCCCCCCCCC(=O)OC,Potency,[1],inactive
same,Potency,[2],inactive
same,Potency,[3],inactive
same,Potency,[4],inactive
same,Potency,[5],inactive
same,Potency,[17],inactive
same,Potency,[6],inactive
same,Potency,[7],inactive
same,Potency,[8],inactive
same,Potency,[9],inactive
same,Potency,[10],inactive
same,Potency,[11],inactive
same,Potency,[18],inactive
same,Potency,[12],inactive
same,Potency,[13],inactive
same,Potency,[14],inactive
same,Potency,[15],inactive
same,Potency,[16],inactive
same,Potency,[19],inactive
CC(CCC(=O)O)(c1ccc(O)cc1)c1ccc(O)cc1,Potency,[1],inactive
same,Potency,[2],inactive
same,Potency,[3],inactive
same,Potency,[4],inactive
same,Potency,[5],inactive
same,Potency,[17],inactive
same,Potency,[6],inactive
same,Potency,[7],inactive
same,Potency,[8],inactive
same,Potency,[9],inactive
same,Potency,[10],inactive
same,Potency,[11],inactive
same,Potency,[12],inactive
same,Potency,[13],inactive
same,Potency,[14],inactive
same,Potency,[15],inactive
same,Potency,[16],inactive
O=C(Nc1ccc(Cl)cc1)Nc1ccc(Cl)c(Cl)c1,Potency,[1],inactive
same,Potency,[2],inactive and 8.71 µM (active)
same,Potency,[4],inactive
same,Potency,[20],4.34 µM (active) and 3.89 µM (active) and 3.01 µM (active)
same,Potency,[5],inactive
same,Potency,[6],inactive
same,Potency,[7],inactive
same,Potency,[9],inactive
same,Potency,[10],inactive
same,Potency,[11],inactive
same,Potency,[12],inactive
same,Potency,[13],inactive
same,Potency,[15],inactive
same,Potency,[16],inactive
same,Potency,[19],inactive
C=CC(C)(CCC=C(C)C)OC(C)=O (centres undefined),Potency,[1],inactive
same,Potency,[2],inactive
same,Potency,[3],inactive
same,Potency,[4],inactive
same,Potency,[6],inactive
same,Potency,[7],inactive
same,Potency,[8],inactive
same,Potency,[9],inactive
same,Potency,[10],inactive
same,Potency,[11],inactive
same,Potency,[18],inactive
same,Potency,[12],inactive
same,Potency,[13],inactive
same,Potency,[14],inactive
same,Potency,[15],inactive
same,Potency,[16],inactive
same,Potency,[19],inactive
Nc1ccc(Nc2ccccc2)cc1,Potency,[2],inactive
same,Potency,[3],43.2 µM (active)
same,Potency,[4],inactive
same,Potency,[20],48.5 µM (active)
same,Potency,[5],inactive
same,Potency,[6],inactive
same,Potency,[7],inactive
same,Potency,[8],inactive
same,Potency,[9],inactive
same,Potency,[10],inactive
same,Potency,[11],inactive
same,Potency,[18],inactive
same,Potency,[12],inactive
same,Potency,[13],inactive
same,Potency,[14],48.5 µM (active)
same,Potency,[15],21.6 µM (active) and 21.9 µM (active)
same,Potency,[16],inactive
same,Potency,[19],inactive
Cc1cc2nc3c(=O)[nH]c(=O)nc-3n(C[C@H](O)[C@H](O)[C@H](O)CO)c2cc1C,Potency,[2],43.2 µM (active) and 40.5 µM (active) and 10.4 µM (active)
same,Potency,[3],inactive
same,Potency,[4],inactive
same,Potency,[5],48.5 µM (active) and 40.5 µM (active) and 11.7 µM (active)
same,Potency,[17],43.2 µM (active) and 40.5 µM (active) and 11.7 µM (active)
same,Potency,[6],inactive
same,Potency,[7],43.2 µM (active) and 40.5 µM (active) and 11.7 µM (active)
same,Potency,[8],43.2 µM (active) and 40.5 µM (active) and 11.7 µM (active)
same,Potency,[9],inactive
same,Potency,[10],48.5 µM (active) and 45.5 µM (active) and 11.7 µM (active)
same,Potency,[11],43.2 µM (active) and 40.5 µM (active) and 11.7 µM (active)
same,Potency,[18],43.2 µM (active) and 40.5 µM (active) and 11.7 µM (active)
same,Potency,[12],43.2 µM (active) and 40.5 µM (active) and 11.7 µM (active)
same,Potency,[13],inactive
same,Potency,[14],inactive
same,Potency,[15],inactive
same,Potency,[16],43.2 µM (active) and 40.5 µM (active) and 11.7 µM (active)
CCOC(=O)C(C#N)=C(c1ccccc1)c1ccccc1,Potency,[2],inactive
same,Potency,[3],inactive
same,Potency,[4],inactive
same,max response,[20],-18.4% (inactive) and -13.3% (inactive)
same,Potency,[17],inactive
same,Potency,[6],inactive
same,Potency,[7],inactive
same,Potency,[8],inactive
same,Potency,[9],inactive
same,Potency,[10],inactive
same,Potency,[11],inactive
same,Potency,[18],inactive
same,Potency,[12],inactive
same,Potency,[13],inactive
same,Potency,[14],inactive
same,Potency,[15],inactive
same,Potency,[16],inactive
same,Potency,[19],inactive
S=C(NC1CCCCC1)NC1CCCCC1,Potency,[2],inactive
same,Potency,[4],inactive
same,Potency,[20],17 µM (active) and 21.9 µM (active)
same,Potency,[5],inactive
same,Potency,[6],inactive
same,Potency,[7],inactive
same,Potency,[8],inactive
same,Potency,[9],inactive
same,Potency,[10],inactive
same,Potency,[11],inactive
same,Potency,[18],inactive
same,Potency,[12],inactive
same,Potency,[13],inactive
same,Potency,[14],17 µM (active) and 21.9 µM (active)
same,Potency,[16],inactive
CCC(C)OC(=O)c1ccc(O)cc1 (centres undefined),Potency,[2],inactive
same,Potency,[4],inactive
same,Potency,[5],inactive
same,Potency,[6],inactive
same,Potency,[9],inactive
same,Potency,[10],inactive
same,Potency,[11],inactive
same,Potency,[12],inactive
same,Potency,[13],inactive
same,Potency,[15],inactive
same,Potency,[16],inactive
CCCc1c(OCCCCc2nn[nH]n2)ccc(C(C)=O)c1O,Potency,[2],inactive
same,Potency,[3],inactive
same,Potency,[4],inactive
same,max response,[20],0.608% (inactive) and 1.1% (inactive)
same,Potency,[5],inactive
same,Potency,[6],inactive
same,Potency,[7],inactive
same,Potency,[8],inactive
same,Potency,[9],inactive
same,Potency,[10],inactive
same,Potency,[11],inactive
same,Potency,[12],inactive
same,Potency,[13],inactive
same,Potency,[14],inactive
same,Potency,[15],inactive
same,Potency,[16],inactive
same,Potency,[19],inactive
CCCCc1oc2ccccc2c1C(=O)c1cc(I)c(OCCN(CC)CC)c(I)c1,Potency,[2],44 µM (active)
same,Potency,[3],39.2 µM (active) and 21.3 µM (active)
same,Potency,[4],39.2 µM (active)
same,Potency,[17],44 µM (active)
same,Potency,[6],39.2 µM (active) and 23.9 µM (active)
same,Potency,[7],39.2 µM (active)
same,Potency,[8],31.1 µM (active) and 26.8 µM (active)
same,Potency,[9],inactive
same,Potency,[10],44 µM (active)
same,Potency,[11],inactive
same,Potency,[18],34.9 µM (active) and 26.8 µM (active)
same,Potency,[12],inactive
same,Potency,[13],39.2 µM (active)
same,Potency,[14],34.9 µM (active) and 23.9 µM (active)
